# Dicer processing: blocks human Dicer maturation of pre-miR-21; AID 1347074; cat-ELCCA pre-miR-21 Dicer processing, chemiluminescence; active compounds read high; 6% of 47,000 active; z-score at 25 µM; in the data active = z-score above about 3, passing the limit was not always enough;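 note: higher signal means more uncleaved substrate so more Dicer inhibition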
# Target sequence (Q9UPY3 whole entry, looked up): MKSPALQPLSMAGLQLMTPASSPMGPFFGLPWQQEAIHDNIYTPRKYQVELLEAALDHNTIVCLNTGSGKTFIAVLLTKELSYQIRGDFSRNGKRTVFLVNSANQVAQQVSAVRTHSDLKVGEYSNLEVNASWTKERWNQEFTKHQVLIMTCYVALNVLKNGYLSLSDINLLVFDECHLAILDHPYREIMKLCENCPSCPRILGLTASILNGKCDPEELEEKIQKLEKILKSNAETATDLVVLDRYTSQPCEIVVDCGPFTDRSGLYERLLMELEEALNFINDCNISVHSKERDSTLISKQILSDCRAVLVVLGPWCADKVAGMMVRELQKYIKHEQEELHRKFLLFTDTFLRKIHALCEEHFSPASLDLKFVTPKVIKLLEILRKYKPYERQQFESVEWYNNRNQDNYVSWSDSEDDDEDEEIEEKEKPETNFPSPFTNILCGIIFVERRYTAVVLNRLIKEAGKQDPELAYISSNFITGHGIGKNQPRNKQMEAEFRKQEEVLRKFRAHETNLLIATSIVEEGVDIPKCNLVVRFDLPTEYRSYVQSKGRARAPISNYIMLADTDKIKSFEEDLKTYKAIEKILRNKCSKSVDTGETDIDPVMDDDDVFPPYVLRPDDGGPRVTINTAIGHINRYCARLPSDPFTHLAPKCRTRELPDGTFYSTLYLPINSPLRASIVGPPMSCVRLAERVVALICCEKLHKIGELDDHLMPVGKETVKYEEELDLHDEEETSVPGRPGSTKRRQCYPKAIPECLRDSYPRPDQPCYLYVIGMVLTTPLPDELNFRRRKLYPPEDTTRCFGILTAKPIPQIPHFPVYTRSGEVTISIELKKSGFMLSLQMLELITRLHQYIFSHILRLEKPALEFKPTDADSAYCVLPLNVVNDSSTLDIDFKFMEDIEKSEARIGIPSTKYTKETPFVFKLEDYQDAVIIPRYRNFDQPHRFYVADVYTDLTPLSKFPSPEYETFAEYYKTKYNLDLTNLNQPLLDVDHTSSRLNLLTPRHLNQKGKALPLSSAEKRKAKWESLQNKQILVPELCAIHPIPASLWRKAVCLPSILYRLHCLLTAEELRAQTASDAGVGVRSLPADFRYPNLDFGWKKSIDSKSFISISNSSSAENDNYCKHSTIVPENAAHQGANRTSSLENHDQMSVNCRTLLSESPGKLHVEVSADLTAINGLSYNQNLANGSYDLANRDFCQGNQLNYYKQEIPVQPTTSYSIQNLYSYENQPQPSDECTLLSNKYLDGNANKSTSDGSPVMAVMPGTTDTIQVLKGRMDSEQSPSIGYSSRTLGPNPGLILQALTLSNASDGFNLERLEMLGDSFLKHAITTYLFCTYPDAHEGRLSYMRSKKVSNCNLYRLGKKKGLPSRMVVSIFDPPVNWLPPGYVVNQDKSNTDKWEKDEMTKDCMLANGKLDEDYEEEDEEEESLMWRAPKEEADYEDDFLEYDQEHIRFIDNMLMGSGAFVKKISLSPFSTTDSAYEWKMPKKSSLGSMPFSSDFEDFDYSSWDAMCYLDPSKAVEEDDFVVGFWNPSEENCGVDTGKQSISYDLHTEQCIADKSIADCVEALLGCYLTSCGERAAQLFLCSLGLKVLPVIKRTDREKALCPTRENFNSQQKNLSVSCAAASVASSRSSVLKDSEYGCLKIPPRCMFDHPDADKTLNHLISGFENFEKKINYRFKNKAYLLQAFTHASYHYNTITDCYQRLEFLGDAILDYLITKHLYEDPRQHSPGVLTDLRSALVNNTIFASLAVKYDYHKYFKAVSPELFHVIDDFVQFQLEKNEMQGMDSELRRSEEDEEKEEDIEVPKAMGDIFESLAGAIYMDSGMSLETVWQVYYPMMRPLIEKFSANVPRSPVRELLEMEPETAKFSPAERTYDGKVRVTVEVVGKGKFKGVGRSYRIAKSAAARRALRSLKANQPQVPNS
# Hits are given with their value; - = inactive. The entries come from a sample that favours hits as a whole.
SMILES,Dicer processing
N#Cc1c(Br)cnn1Cc1cccc(Cl)c1,-
Cc1ccc(S(=O)(=O)C(CC(=O)c2ccc(F)cc2)c2ccco2)cc1 (stereo unspecified),3.19
COc1ccc(C)c2c1N[C@@H](c1ccc(C(=O)O)cc1)[C@H]1CC=C[C@@H]21,-
Brc1ccc(CSc2nnc([C@@H]3CCCN3)o2)cc1,-
O=c1oc(C(c2ccccc2)C2CCCC2)nc2cccc(F)c12 (stereo unspecified),-
CCOC(=O)N1CCC(NC(=O)CNC(=O)c2ccco2)CC1,-
COC(=O)c1sc(SC)c2c1CC(C)(C)C/C2=N\OC(=O)c1ccc(Cl)cc1,3.3
COc1ccc(-c2cc(C(=O)O)c3ccc(C)cc3n2)cc1OC,-
COc1ccc(C2CC(=O)C3=C(C2)Nc2ccccc2NC3c2ccc(OC)cc2)cc1 (stereo unspecified),4.5
Cc1ccc(S(=O)(=O)n2nc(C)cc2C)cc1,-
N#Cc1c(-c2ccc(Cl)cc2)nc(N/N=C/c2cccs2)[nH]c1=O,3.5
COc1cc2c(=O)n(Cc3cccs3)c(=S)[nH]c2c(OC)c1OC,-
O=c1cc(-c2ccccc2)nc2scc(-c3ccc([N+](=O)[O-])cc3)n12,-
CCOC(=O)c1sc(N2C(=O)C(O)=C(C(=O)c3ccco3)C2c2cccs2)nc1C (stereo unspecified),-
COc1ccc(OC)c(CN2CCN(S(=O)(=O)c3ccc(Cl)cc3)CC2)c1,3.1
S=C(Nc1cc(Cl)ccc1Cl)N1CCCCC1CCN1CCOCC1 (stereo unspecified),-
COC(=O)C(C#N)=C(SC)SC,-
CC(C)(COC(=O)c1cc2ccccc2oc1=O)Nc1ccc(C(F)(F)F)cc1[N+](=O)[O-],-
COc1cc(C(F)(F)F)nc2ccc(C)c(NC(=O)Nc3ccc(Cl)cc3)c12,-
CC1(C)Cc2c(c(N3CCOCC3)nc3sc(C(=O)Nc4ccccc4)c(N)c23)CO1,-
O=C(Nc1ccccc1)NC1CCS(=O)(=O)C1 (stereo unspecified),-
O=C1Nc2ccccc2/C1=C/c1ccc(N2CCOCC2)nc1,-
O=C1/C(=C/c2cccs2)CS/C1=C/c1cccs1,-
CN(C)C(=S)SCc1ccccc1C(=O)Oc1c(Cl)cccc1Cl,3.6
Cn1c2c(c(=O)[nH]c1=O)C(c1ccccc1)C1=C(N2)c2ccccc2C1=O (stereo unspecified),3.03
SMILES,Dicer processing
O=C(NCc1cc(Cl)ccc1Cl)c1cc2cccc([N+](=O)[O-])c2[nH]1,-
O=C1c2oc3ccc(F)cc3c(=O)c2C(c2ccc(O)cc2)N1CCCN1CCOCC1 (stereo unspecified),-
COc1ccc(C2CC(=O)C3=C(C2)Nc2ccccc2NC3c2cccc(O)c2)cc1 (stereo unspecified),-
CCCSc1nnc(/N=C/N(C)C)s1,-
CCOC(=O)c1sc(SC)c(C(C)O)c1C (stereo unspecified),3.9
Fc1ccc(Oc2cc(C(F)(F)F)nc3c(Br)cccc23)cc1,-
Cc1ccc(-c2nc(-c3ccccc3)no2)cc1,-
Cc1cccc(C)c1NS(=O)(=O)c1ccc(NS(=O)(=O)c2ccccc2)cc1,-
O=c1[nH]nc(SCc2ccccc2)n1-c1cccc(Cl)c1,-
COc1ccc(C(O)(c2ccccc2OC)c2ccc(OC)cc2OC)c(OC)c1,-
COc1ccc(OC)c(C2CC(c3ccc(Br)cc3)=NN2C(=O)CCCC(=O)O)c1 (stereo unspecified),-
O=C1C2C3C=CC(C3)C2C(=O)N1c1ccc(Cc2ccc(N3C(=O)C4C5C=CC(C5)C4C3=O)cc2)cc1 (stereo unspecified),-
S=C(NCc1ccccc1Cl)Nc1cc(Cl)c(Cl)cc1Cl,-
Cn1c(C(F)(F)F)nc2ccccc21,-
CC1=C(C(=O)OCCOC(C)C)C(c2cccc(F)c2)C2=C(CC(C)(C)CC2=O)N1 (stereo unspecified),-
CCCC1=NC(C)(C)Cc2cc(OC)c(OC)cc21,-
O=C(NC(=S)Nc1ccccc1Cl)c1ccccc1,-
ON=C1CCN(Cc2ccccc2)CC1,-
COc1ccc(-c2cc(OC(=O)c3ccccc3C)c3c(C)oc(C)c3c(=O)c2)cc1,6.7
Cc1ccccc1-c1cc(=O)c2cc(Cl)ccc2o1,-
Cc1cc(C)c(SCCC(=O)N2CCN(c3ncc(C(F)(F)F)cc3Cl)CC2)c(C)c1,-
CC1=C(C(=O)OCCc2ccccc2)C(c2ccc3c(c2)OCO3)C2=C(CC(C)(C)CC2=O)N1 (stereo unspecified),-
COc1c(Cl)cc(Cl)c(OC)c1C(=O)NCCCN(C)C,-
CC(C)c1ccc(Nc2s[nH]c(=O)c2C#N)cc1,-
CCOC(=O)C(O)(NC(=O)c1ccccc1)C(F)(F)F (stereo unspecified),-
SMILES,Dicer processing
O=C(NCCCn1ccnc1)c1cc2n(n1)C(C(F)(F)F)CC(c1ccc(Cl)cc1)N2 (stereo unspecified),-
Cn1c(=O)c2c(ncn2CC(=O)N2CCCC2)n(C)c1=O,-
OCCN(CCO)c1cccc(Cl)c1,-
CCCOc1ccccc1C1C2=C(CCCC2=O)Nc2nnnn21 (stereo unspecified),-
Cc1ccc(CSC2=NCN(C(C)(C)CC(C)(C)C)CN2)cc1,-
O=C(Nc1ccc(Cl)cc1)Nc1nnc(-c2ccccc2Br)s1,-
CCOc1cc(C(F)(F)F)c(C(=O)NCc2ccc(Cl)cc2)cn1,-
CS(=O)(=O)Nc1cc(-c2nnc(Nc3ccc(O)cc3)c3ccccc23)ccc1N1CCOCC1,-
COC(=O)c1ccc(S(=O)(=O)N2CCN(c3ccc(C(F)(F)F)cn3)CC2)n1C,-
C=CCn1c(CSc2nc(-c3ccccc3)cn2-c2ccc(OC)cc2OC)n[nH]c1=S,3.4
CC1CN(C(=O)c2cc3n(n2)C(C(F)(F)F)CC(c2ccco2)N3)CC(C)O1 (stereo unspecified),-
Cc1cc(NC(=O)CCC(=O)O)n(C)n1,-
Cc1onc(-c2c(Cl)cccc2Cl)c1NC(=O)NN(C)C(=S)SCc1c(F)cccc1Cl,-
Cc1ccc(-c2cc3ccccc3[nH]2)cc1,16
CC1=C(C(=O)OCCc2ccccc2)C(c2ccccn2)C2=C(CCCC2=O)N1 (stereo unspecified),-
O=S(=O)(CCc1nc2ccccc2[nH]1)CCc1nc2ccccc2[nH]1,-
CCOC(=O)c1c(NC(=O)C2CC(Cl)=CCC2C(=O)O)sc(C)c1C (stereo unspecified),-
c1ccc2c(c1)nc1n2CN(CCCN2CCOCC2)CN1,-
CCOc1cc(C2N=C(N)Nc3nc4ccccc4n32)ccc1O (stereo unspecified),-
COc1cc2c(cc1OC)-c1c(C#N)c(-c3ccc(C)cc3)c(C(=O)c3cccs3)n1CC2,6.2
CSc1nn(CSc2c(Cl)cccc2Cl)c(=S)s1,-
O=C(Nc1ccc(F)cc1F)C(=S)NCc1cccs1,-
Cc1ccc(-c2oc3ccccc3c(=O)c2O)cc1,3.2
Cc1ccc(Cc2c(C)[nH]c3[nH]n(-c4ccccc4)c(=O)c3c2=O)cc1,-
CCOC(=O)C1CCN(C(=S)Nc2c(C)cccc2C)CC1,-
SMILES,Dicer processing
CCOCCOC(=O)C1=C(C)NC2=C(C(=O)CC(c3cccs3)C2)C1c1ccc(F)cc1 (stereo unspecified),-
CCCc1cc(=O)[nH]c(SCC(=O)N2CCN(C(=O)c3ccc(C)cc3)C2)n1,-
O=C(CC1Sc2ccccc2NC1=O)Nc1ccc(Cl)cc1 (stereo unspecified),-
Clc1cccc(Cl)c1CSc1nc2ccccc2n2cccc12,-
CCSCCOC(=O)C1=C(C)NC2=C(C(=O)CCC2)C1c1ccccc1Cl (stereo unspecified),-
Cc1ccc2c(c1)N(C(=O)NC1CCCCC1)C(C)(C)CC2C (stereo unspecified),3.2

# Screening data as filed in PubChem BioAssay.
